Laboratory results taken from the supplement of paper PMC8728848.
This is one part of a sample in which the strongest signals are shown more often than they occur.

What was measured:
Assay in all cases: glycan array binding signal (z-score within array); higher = stronger binding
Conditions in all cases: glycan notation: IUPAC condensed, linker removed
GalNAc(b1-4)GlcNAc = target: GalNAc(b1-4)GlcNAc
Summary of the method: (§1)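 Arrays were curated from the Consortium for Functional Glycomics database, 3228 in total, and kept only where the protein sequence was available. Binding is expressed as a within-array Z-score. This score was averaged across arrays of the same protein sequence at different concentrations or buffers and across linkers, and negative values can be read as non-binding.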

[1] = target: Glc(a1-4)Glc(a1-4)Glc(a1-4)Glc
Summary of the method: as §1

[2] = target: GlcNAc(b1-2)[GlcNAc(b1-4)]Man(a1-3)[GlcNAc(b1-4)][GlcNAc(b1-2)[GlcNAc(b1-6)]Man(a1-6)]Man(b1-4)GlcNAc(b1-4)[Fuc(a1-6)]GlcNAc
Summary of the method: as §1

[3] = target: GlcNAc(b1-3)Gal(b1-4)GlcNAc
Summary of the method: as §1

[4] = target: GlcNAc(b1-3)Gal(b1-4)GlcNAc(b1-3)Gal(b1-4)GlcNAc(b1-3)Gal(b1-4)GlcNAc(b1-2)[GlcNAc(b1-3)Gal(b1-4)GlcNAc(b1-3)Gal(b1-4)GlcNAc(b1-3)Gal(b1-4)GlcNAc(b1-6)]Man(a1-6)[GlcNAc(b1-3)Gal(b1-4)GlcNAc(b1-3)Gal(b1-4)GlcNAc(b1-3)Gal(b1-4)GlcNAc(b1-2)Man(a1-3)]Man(b1-4)GlcNAc(b1-4)[Fuc(a1-6)]GlcNAc
Summary of the method: as §1

[5] = target: GlcNAc(b1-3)[GlcNAc(b1-6)]Gal(b1-4)GlcNAc
Summary of the method: as §1

[6] = target: Man(a1-2)Man(a1-2)Man(a1-3)Man
Summary of the method: as §1

[7] = target: Man(a1-2)Man(a1-3)[Man(a1-6)]Man(a1-6)[Man(a1-2)Man(a1-3)]Man(b1-4)GlcNAc(b1-4)GlcNAc
Summary of the method: as §1

Man(a1-6)Man = target: Man(a1-6)Man
Summary of the method: as §1

[8] = target: Neu5Ac(a2-3)Gal(b1-3)GalNAc(b1-4)[Neu5Ac(a2-3)]Gal(b1-4)Glc
Summary of the method: as §1

[9] = target: Neu5Ac(a2-3)Gal(b1-3)[Fuc(a1-4)]GlcNAc(b1-3)Gal(b1-3)[Fuc(a1-4)]GlcNAc
Summary of the method: as §1

Neu5Ac(a2-3)Gal(b1-4)Glc = target: Neu5Ac(a2-3)Gal(b1-4)Glc
Summary of the method: as §1

[10] = target: Neu5Ac(a2-3)[GalNAc(b1-4)]Gal(b1-4)GlcNAc
Summary of the method: as §1

Neu5Ac(a2-6)Gal(b1-4)Glc = target: Neu5Ac(a2-6)Gal(b1-4)Glc
Summary of the method: as §1

[11] = target: Neu5Ac(a2-6)Gal(b1-4)GlcNAc(b1-2)Man(a1-3)[Neu5Ac(a2-6)Gal(b1-4)GlcNAc(b1-2)Man(a1-6)]Man(b1-4)GlcNAc(b1-4)[Fuc(a1-6)]GlcNAc
Summary of the method: as §1

[12] = target: Neu5Ac(a2-6)GlcNAc(b1-4)GlcNAc(b1-4)GlcNAc
Summary of the method: as §1

[13] = target: Neu5Ac(a2-8)Neu5Ac(a2-8)Neu5Ac(a2-3)Gal(b1-4)Glc
Summary of the method: as §1

B1: Na-CTL-1 (Necator americanus) (protein)
chain: MQRSFLLLLVVLAGAWAVNTTIPLKLMGGFTPMKYQCVGRVSDIWADVLFLIESSDMITKSGFRQVIAFITATTKKMTIGQDEKQTRVGFITYGEEAKLIYDLDHWRSTEKLSDLVQKIPYVKSSGTNIAAAIALANKVFNSPTHRPNVPKVMVIVANGLKKGSQNPIPVATAFKDFGGIIITIEYTQYDNIQVPILKKIASEGYNIRSNDEDFSVRTLTNMLLQANCFCPDHYVPFRVNNPEFGCFVTAKIPSMWRDAAEMCRAVEEGKLVKVENEEKAAFIMKLVGPKKEAWIGLRYYGNKFQWTDGTKLNADDFNLWPEDIKELNGPHCVSMYQDQKDKKYYWRAGKCLEDMRYVCEVQPCSASNYCSEPVFMYRQKHRALLPAPPPPPN
- glycan array binding signal (z-score) (GalNAc(b1-4)GlcNAc): 1.86
- glycan array binding signal (z-score) [1]: -0.045
- glycan array binding signal (z-score) [2]: -0.111
- glycan array binding signal (z-score) [3]: -0.383
- glycan array binding signal (z-score) [4]: 1.69
- glycan array binding signal (z-score) [5]: -0.476
- glycan array binding signal (z-score) [6]: 0.039
- glycan array binding signal (z-score) [7]: 0.06
- glycan array binding signal (z-score) (Man(a1-6)Man): -0.528
- glycan array binding signal (z-score) [8]: 0.065
- glycan array binding signal (z-score) [9]: -0.347
- glycan array binding signal (z-score) (Neu5Ac(a2-3)Gal(b1-4)Glc): 2.35
- glycan array binding signal (z-score) [10]: -0.222
- glycan array binding signal (z-score) (Neu5Ac(a2-6)Gal(b1-4)Glc): -0.543
- glycan array binding signal (z-score) [11]: 0.041
- glycan array binding signal (z-score) [12]: 1.95
- glycan array binding signal (z-score) [13]: -0.34
